FMDV antiviral: blocks foot and mouth disease virus; AID 1159524; FMDV antiviral cell-based qHTS; Potency, µM (top dose mostly 57.9 µM), for inactives: at the top dose activity change, negative = inhibition, hits mostly inhibitors; actives 1.2% (n = 410,000); calls by dose curve; tested in HEK293T cells; note: read-out not given here; nearly all actives have a fitted effect of over 45% in size
Sm TGR inh: inhibitors of Schistosoma mansoni thioredoxin glutathione reductase; Q962Y6; purified TGR, DTNB reduction, TNB absorbance 405 nm; Potency, µM (titrated, usually from 114 µM), for the others: at the top dose activity change, negative = inhibition, actives largely listed as inhibitors; actives 3% (n = 360,000); note: nearly all actives have a fitted effect of over 60% in size
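Kinetic colorimetric format: TGR-catalysed, NADPH-driven DTNB reduction monitored via TNB absorbance. Enzyme dispensed at 20 nM; compound exposure 15 min at room temperature before reaction start.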
RE007 growth inh: less growth of the S. pombe RE007 Vpr strain. S. pombe RE007 Vpr strain, BacTiter-Glo ATP luminescence, 24 h. Potency, µM (highest dose often 92.2 µM), without a hit: at the top dose activity change, negative = less growth, most hits filed as inhibitors. actives 0.21% (n = 360,000). AID 651644; active = well fitted falling curve with a large enough effect; inconclusive = small, poorly fitted or top-dose-only effect; inactive = no such curve, though single readings can be large or run the other way; note: nearly all actives have a fitted effect of over 50% in size
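Fission yeast RE007 carrying one integrated HIV-1 vpr copy, seeded at OD 0.01 in PMG+AL medium with 23 nL pinned compound. Grown 24 h at 30 degrees; viability read by BacTiter-Glo luminescence after 5 min.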
HCV inhibitor: blocks hepatitis C virus. Huh7.5.1 HCVcc-Cre infection, luciferase reporter, 44 h. Potency, µM (top dose mostly 41.8 µM), without a hit: top-dose activity change, negative = inhibition, actives largely listed as inhibitors. actives 3.4% (n = 340,000). AID 651820
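Seed cells (1,000/well) for 4 h; treat with compound and infect with HCVcc-Cre, moi about 0.5. Incubate 44 h, then detect luciferase activity.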
MARV entry inh: inhibitors of Marburg virus binding or cell entry; AID 540276; Marburg virus pseudotyped entry inhibition, cell reporter; actives 1.8% (n = 300,000); Potency, µM (highest dose often 37.8 µM), for inactives: top-dose activity change, negative = inhibition, most hits filed as inhibitors; calls by dose curve; tested in HEK293 cells
LASV entry inh: blocks Lassa virus binding to or entry into cells | Lassa virus pseudotype entry inhibition, cell reporter | Potency, µM (highest dose often 37.9 µM), inactives show top-dose activity change, negative = inhibition, usual class: inhibitors | actives 1.2% (n = 300,000) | AID 540256; calls by dose curve; tested in HEK293 cells; note: nearly all actives have a fitted effect of over 50% in size
An asterisk follows results filed as active; u = inconclusive; x = no result shown; ! = not confirmed by another sample; [ ] = dose if it differs, or a comment. Only some compounds are listed: those with a hit (about 7.2% of all), similar ones and a draw of the others. Unless noted, calls come from the whole dose curve; as a rule, active = well fitted curve in the direction sought with a large enough effect; inconclusive = small, poorly fitted or top-dose-only effect, or another doubt; inactive = no such curve, though single readings can be large; an effect the other way counts as inactive or inconclusive. % is set by controls: 0 for no effect and ±100 for the full control effect; potency is the fitted concentration of half-maximal effect.

SMILES	FMDV antiviral	Sm TGR inh	RE007 growth inh	HCV inhibitor	MARV entry inh	LASV entry inh
O=C(COc1ccccc1Cl)Nc1cc(NC(=O)COc2ccccc2Cl)cc(C(=O)O)c1	38%	-1%	-6%	12%	u	8.9µM*
COCC(C)n1c(COc2ccccc2F)nnc1SCC(=O)Nc1oc(C)c2c(C)n[nH]c(=O)c12 (stereo unspecified)	-1%	25µM*	-10%	1%	23%	-22%
CS(=O)(=O)c1ccc(C(=O)Nc2ccccc2N2CCOCC2)c(Cl)c1	3%	47%	-2%	-10%	0%[46.1 µM]	0%
O=c1c(-c2cc3ccccc3[nH]2)nc2ccccc2n1C(CCc1ccccc1)c1nc2ccccc2[nH]1 (stereo unspecified)	7%	x	2%	x	x	x
COc1cc(OC)cc(C(=O)Nc2nnc3n2CCS3)c1	-7%	2%	x	x	x	-21%[46.1 µM]
COc1ccc(NC(=O)CC2C(=O)N(c3ccc(OC)cc3)C(=O)N2CCc2cccs2)cc1 (stereo unspecified)	15%	2%	5%	-7%	-19%	9.2µM*
COc1ccc(C(CC(=O)c2ccccc2)CC(=O)c2ccccc2)cc1	1%	11%	10%	-24%	u	-29%[46.1 µM]
COc1ccc(O)cc1	-20%	x	9%	0.79µM*	x	x
O=C(Cc1cccs1)NC1C(=O)N2C(C(=O)[O-])=C(C[n+]3ccccc3)CSC12 (stereo unspecified)	x	x	x	x	1%	u
CCOc1cc(C(=O)OCC(=O)NCc2ccco2)cc(OCC)c1OCC	u	25µM*	1%	u	-25%	-2%
CC(=O)NC(c1cccc([N+](=O)[O-])c1)c1ccc2cccnc2c1O (stereo unspecified)	-26%	-5%	-4%	1.8µM*	u	u
O=C1CSC(c2cn(-c3ccccc3)nc2-c2cc3ccccc3oc2=O)N1Cc1ccco1 (stereo unspecified)	-9%	22µM*	-14%	u	u	7%
COc1cc(/C=C2/SC(=O)N(CC(=O)N3CCCC3)C2=O)ccc1Oc1ccc([N+](=O)[O-])cn1	32µM*	0%	7%	u	-4%	4%
CCCCOc1ccc(CSC2=NCCN2)cc1[N+](=O)[O-]	-13%	-4%	-22%	u	u	1%
COc1cccc(N2CC(NC(=O)COc3ccccc3F)CC2=O)c1 (stereo unspecified)	-15%	10%	x	x	x	0%[46.1 µM]
O=C(O)c1cc(-n2c(/C=C\c3ccc(F)cc3)nc3ccccc3c2=O)ccc1Cl	u	8%	x	x	x	10%[46.1 µM]
Cc1c(C)c2c(OCC(=O)NCC(C)C)cc3c(c2oc1=O)CCC(C)(C)O3	18µM*	11%	-5%	u	x	x
COc1ccc(C(c2nnnn2CC2CCCO2)N2CCN(c3ccccc3)CC2)cc1 (stereo unspecified)	-2%	0%	-13%	1%	-25%	u
O=C(/C=C/c1ccco1)N1CCN(S(=O)(=O)c2ccccc2)CC1	-17%	x	7%	5%	x	x
O=C1OCCN1CCNCc1cn(-c2ccc(F)cc2)nc1-c1ccccc1Cl	-10%	u	-8%	1%	-44%[46.1 µM]	-27%[46.1 µM]
C[C@@H](OC(=O)c1[nH]cnc1C(=O)NCc1ccc(CNC(=O)OC(C)(C)C)cc1)c1ccccc1	32µM*	x	-5%	u	x	x
CCCn1c(CCC(=O)O)ccc1-c1ccc(OC)cc1	x	40µM*	3%	-1%	23%	u
Cc1ccc(S(=O)(=O)c2nc(-c3ccccc3)oc2SCC(=O)NCC2CCCO2)cc1 (stereo unspecified)	3%	-12%	-3%	10µM*	u	-34%[46.1 µM]
Cc1ccnc(NC(c2ccccc2O)c2oc(CO)cc(=O)c2O)c1 (stereo unspecified)	13%	1.8µM*	-14%	u	x	x
CCC(=O)NC(c1cccs1)c1cc(Br)c2cccnc2c1O (stereo unspecified)	x	-33%	x	x	x	x
O=[N+]([O-])c1ccc(/C=N/n2c(CO)nc3ccccc32)s1	-28%	-8%	-18%	10µM*	u	0%
C[C@H]1COc2cc(N3CCC[C@@H]3CO)ccc2S(=O)(=O)N1	-20%	x	2%	x	x	x
